High-throughput results (PubChem BioAssay)
This excerpt belongs to a sample that is enriched for hits.
Shiga toxin inh – A qHTS for Small Molecule Inhibitors of Shiga Toxin | Vero cells, Shiga toxin protein synthesis inhibition reporter | inhibition, % at 38.7 µM | actives 9.2% (n = 290,000); in the data active = inhibition mostly above about 28%, no sharp cut-off; inactive = mostly below about 43%; also: 0% is about no effect
Cycloheximide cs – Cycloheximide Counterscreen for Small Molecule Inhibitors of Shiga Toxin; cell reporter, cycloheximide protein synthesis inhibition counterscreen; max response, %; actives 12% (n = 300,000); in the data active = max response mostly above about 13%, no sharp cut-off; inactive = mostly below about 14%; also: read at 38.3 µM for the half of the compounds with a filed dose; 0% is about no effect
AmpC inh no detg – qHTS Inhibitors of AmpC Beta-Lactamase (assay without detergent) | AmpC nitrocefin hydrolysis, absorbance 480 nm, 0.0001% Triton | Potency, µM (series often up to 57.1 µM), for the others: at the top dose activity change, negative = inhibition, hits mostly inhibitors | actives 0.52% (n = 330,000) | AID 485341, 2010;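 also: potency is read from the fitted curve at half-maximal effect; plate controls were no compound for no effect and no enzyme for full effect; nearly all actives have a fitted effect of over 20% in size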
Target sequence (P00811 whole entry, looked up): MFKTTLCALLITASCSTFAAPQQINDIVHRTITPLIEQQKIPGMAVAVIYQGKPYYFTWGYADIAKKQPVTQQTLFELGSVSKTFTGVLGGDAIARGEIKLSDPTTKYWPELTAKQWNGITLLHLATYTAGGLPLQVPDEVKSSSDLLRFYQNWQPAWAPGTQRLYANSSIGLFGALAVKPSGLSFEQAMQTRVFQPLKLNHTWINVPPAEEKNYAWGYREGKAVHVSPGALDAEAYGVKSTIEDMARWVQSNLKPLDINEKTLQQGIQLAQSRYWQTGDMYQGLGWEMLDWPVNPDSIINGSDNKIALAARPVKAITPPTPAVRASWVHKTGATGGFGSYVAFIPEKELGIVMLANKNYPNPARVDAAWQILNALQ
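AmpC (5.3 nM in the dispensed reagent) in 20 mM phosphate pH 7.0 with 0.01% (detergent screen) or 0.0001% Triton X-100 was preincubated with compounds for 15 min at room temperature. Nitrocefin was then added from an 800 uM solution, and hydrolysis was followed at 480 nm.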
AmpC detergent – qHTS Inhibitors of AmpC Beta-Lactamase (assay with detergent); Potency, µM (highest dose often 114 µM), for the others: top-dose activity change, negative = inhibition, most hits filed as inhibitors; actives 0.041% (n = 370,000); P00811; AmpC hydrolysis of nitrocefin, absorbance 480 nm, 0.01% Triton;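 also: potency is read from the fitted curve at half-maximal effect; 0% = no-compound wells and -100% = no-enzyme wells; nearly all actives have a fitted effect of over 25% in size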
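20 mM phosphate pH 7.0 + 0.01% (detergent screen) or 0.0001% Triton X-100; 5.3 nM AmpC reagent; cpd preinc 15 min RT; nitrocefin (800 uM stock) to start; A480 q20 s × 4 min; Activity was normalised to no-enzyme and no-compound control wells.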
AMA1 RON2 block – qHTS for Inhibitors of AMA1-RON; Towards Development of Antimalarial Drug Lead: Primary Screen. Potency, µM (series often up to 58.2 µM), for the others: at the highest dose activity change, negative = inhibition, hits mostly inhibitors. Plasmodium falciparum AMA1 (3D7) - RON2 peptide interaction. actives 0.2% (n = 360,000). AlphaScreen AMA1-biotinylated RON2 peptide binding;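 also: potency is read from the fitted curve at half-maximal effect; 0% = vehicle wells and -100% = peptide control; nearly all actives have a fitted effect of over 45% in size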
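AMA1 (3D7) with his tag at 25 nM final met compounds first, then biotinylated RON2 peptide at 25 nM; detection used donor plus acceptor beads, 10 µg/mL apiece, read by AlphaScreen after 30 min at room temperature.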
SARS PLpro yeast – qHTS of Yeast-based Assay for SARS-CoV PLP; S. cerevisiae expressing SARS-CoV PLpro, growth rescue; Potency, µM (highest dose often 32.9 µM), inactives show at the top dose activity, positive = growth rescue, most hits filed as activators; actives 0.19% (n = 330,000); AID 485353, 2010; calls by dose curve; also: potency is read from the fitted curve at half-maximal effect; 0% is about no effect; nearly all actives have a fitted effect of over 55% in size
Starred values were filed as active, the others as inactive; ? = inconclusive; . = not tested or not shown; + = active, no number; [ ] = another dose, or the depositor's remark. Unless noted, calls follow the shape of the dose curve; as a rule, active = well fitted curve in the direction sought with a large enough effect; inconclusive = small, poorly fitted or top-dose-only effect, or another doubt; inactive = no such curve, though single readings can be large; an effect the other way counts as inactive or inconclusive.

SMILES	Shiga toxin inh	Cycloheximide cs	AmpC inh no detg	AmpC detergent	AMA1 RON2 block	SARS PLpro yeast
CCOC(=O)c1sc(NC(=S)NC(=O)c2ccco2)nc1C	50	42*	-8%	?	45%	-14%
COc1ccc(NC(=O)/C=C/c2cccc(F)c2)cn1	72*	43*	-10%	?	2%	-10%
COc1cccc2sc(NNC(=O)COc3ccccc3)nc12	14	-4	-9%	5%	112%	0%
Cc1ccc(C)c(NC(=O)Nc2cccc(-c3cn4cccnc4n3)c2)c1	.	.	.	0%	.	.
O=C(NC(=S)Nc1cnc2ccccc2c1)c1ccccc1	63*	47*	-35%	-2%	54%	-3%
CNC(=O)c1cc2c(s1)CCCCCC2	7	7	-24%	-6%	1%	-12%
C=CCN1CC(O)=C(c2nc3ccccc3[nH]2)C1=N	128*	56*	-2%	-8%	30%	0%
Oc1ccccc1-c1cc(-c2ccccc2)n[nH]1	.	.	-24%	.	91%	-13%
O=C(/C=C/Nc1ccc(S(=O)(=O)Nc2ncccn2)cc1)c1ccc(Cl)c(Cl)c1	15	-1	-19%	-13%	-3%	?
CC(C)NC(=S)NC(=O)c1ccc(Cl)cc1Cl	2	10	-31%	-12%	81%	7.9µM*
O=[N+]([O-])c1ccc(Sc2nc3ccccc3o2)c([N+](=O)[O-])c1	55*	10	-24%	?	27µM*	-37%
COc1ccc(Nc2nc(N)nc(CSc3nnc(C)s3)n2)cc1	56*	29*	-29%	-7%	9%	-4%
Cc1cccc(-c2cc3c(nn2)-c2ccccc2C3=O)c1	48*	30*	-22%	-2%	-15%	-8%
CCOc1ccc2c(c1)C(c1cccs1)=NNC(c1cccnc1)=N2	0	10	-2%[11.4 µM]	-6%	-8%	2%
COC(=O)Cc1ccc(NC(=O)c2ccc(C(C)(C)C)cc2)cc1	-6	1	-6%	0%	22%	-11%
CC(C)Oc1ccc(C(=O)NC2=NCCS2)cc1	57	20*	-29%	1%	28%	-1%
Nc1nc(Nc2ccccc2)nc(NCc2ccco2)c1[N+](=O)[O-]	0	-2	-22%	-4%	?	-6%
O=C(/C=C/c1ccccc1)NC(=S)Nc1ccc(N2CCOCC2)cc1	10	-2	-9%	0%	-2%	13%
Cc1nnc(Nc2ccc(F)cc2)c2ccccc12	17	-2	-7%	?	8%	0%
Cc1ccc(-c2n[nH]c(Cc3ccccc3)n2)cc1	74*	49*	-20%	0%	7%	-6%
O=C(Cc1ccccc1)Nc1cccc(-c2nnc(-c3ccco3)o2)c1	86*	30*	-40%	7%	0%	-13%
Cc1ccc(C(=O)NCCC(=O)N2CCCC2)cc1	41*	37*	-12%	2%	0%	-4%
COC(=O)N/N=C\C=C\c1ccc2c(c1)OCO2	-8	-2	-19%	0%	-7%	-3%
COc1ccc(C2N(C(=O)c3ccccc3)CCN2C(=O)c2ccccc2)cc1	-7	-2	-4%	2%	-3%	-1%
O=C(c1cc2ccccc2oc1=O)N(Cc1ccccc1)CC1CCCO1 (stereo not given)	16	6	-6%	1%	11%	13%
SMILES	Shiga toxin inh	Cycloheximide cs	AmpC inh no detg	AmpC detergent	AMA1 RON2 block	SARS PLpro yeast
CCOC(=O)Cc1ccc(NC(=O)Nc2nnc(N3CCCCC3C)s2)cc1 (stereo not given)	.	.	.	2%	.	.
COc1cc(S(=O)(=O)N2CCN(C)CC2)ccc1Cl	14	3	5%	-12%	-10%	6%
CCc1cc2c(=O)n(CC(=O)NCCc3ccc(OC)c(OC)c3)cnc2s1	-13	0	-21%	1%	13%	-2%
Cc1cccc(/C=C(\C(=O)C(=O)O)c2ccc3ccccc3n2)c1	62*	46*	-35%	-13%	-21%	-3%
CCN1/C(=C/c2ccc3cccc(C)c3[n+]2CC)Sc2ccccc21	10	-2	-3%	?	-2%	-37%
O=c1c2ccccc2sn1-c1ccccc1	25	24*	-33%	?	-7%	-23%
CC1=NN(c2ccc(C)c(C)c2)C(=O)/C1=C\C=C\c1ccc([N+](=O)[O-])o1	88*	44*	-38%	0%	-16%	-6%
O=c1oc2cc(Cl)ccc2n1CSc1nc2ccccc2s1	58*	31*	-38%	-1%	36%	-11%
CCOc1ccc(-n2c(C)c(C(C)=O)c3cc(OC(C)=O)ccc32)cc1	-11	-1	4%	6%	6%	2%
Cc1ccc(C(=O)N/N=C2\CCCc3ccccc32)c(C)c1	71*	49*	-18%	2%	9%	0%
CCCSc1nnc2n(N)c(=O)c3ccccc3n12	-17	-5	-21%	-4%	-15%	6%
O=C(NCCn1cc(SCc2ccccc2Cl)c2ccccc21)c1cccs1	.	.	.	1%	.	.
COc1cc(SC)ccc1C(=O)NCC1CCCO1 (stereo not given)	74	24*	-14%	?	-20%	1%
Oc1[nH]c2ccccc2c1N=NC(=S)N1CCOCC1	58	16*	-27%	2%	-48%	-5%
COCc1nn2c(N)c(C#N)cnc2c1-c1ccccc1	-5	-1	-17%	-5%	16%	-7%
CCCCNC(=O)c1ccc(NC(=O)C2CCCO2)cc1 (stereo not given)	10	11*	-3%	2%	3%	0%
O=C(Nc1cnccn1)Nc1ccc(Cl)cc1Cl	76*	29*	-22%	-6%	11%	0%
COc1ccc(-c2cc3ccc(O)cc3oc2=O)cc1OC	68*	32*	-41%	-2%	1%	.
Fc1ccc(Nc2ccc(-c3ccc(F)cc3)nn2)cc1	63*	50*	-26%	7%	-11%	-1%
Cc1ccc(C(=O)COC(=O)c2cccc(O)c2)s1	.	.	-24%	0%	0%	1%
COc1ccc(S(=O)(=O)Nc2nnc(Cc3ccc(OC)c(OC)c3)s2)cc1	21	9.2*	-17%	1%	15%	0%
CCOc1ccc(/C=C2\CCC(C3CCCC3)C2=O)cc1OC (stereo not given)	30	8	-17%	-10%	0%	0%
O=C(Nc1cccc(Cl)c1Cl)c1csc([C@@H]2O[C@H](CO)[C@@H](O)[C@H]2O)n1	.	.	.	.	6%	.
